Results published in PubChem BioAssay (Tox21).
Values joined by “and” are separate entries in the source; they are usually repeats but may differ in a detail not shown here. Equal entries are not always repeated. Unmarked numbers belong to inactive results. Records with an inconclusive call do not appear. Where a call stands in place of a potency, no number is given. Active and inactive are the calls of the source. Unless noted, calls come from the whole dose curve; as a rule, active = well fitted curve in the direction sought with a large enough effect in the repeat runs; inconclusive = weak or mixed curves; inactive = no such curve, though single readings can be large; an effect the other way counts as inactive or inconclusive.

Tests used:
[1] = qHTS assay for small molecule agonists of the p53 signaling pathway (AID 651631; calls by dose curve; note: nearly all actives have a fitted effect of over 15% in size; note: potency is the fitted concentration of half-maximal effect)
Outline: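 HCT-116 p53RE-bla reporter line, 16 h compound treatment at 37 °C, then fluorescence after 2 h with B/G FRET substrate.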

[2] = qHTS assay for small molecules that induce genotoxicity in human embryonic kidney cells expressing luciferase-tagged ATAD5 (AID 651632); note: nearly all actives have a fitted effect of over 15% in size
Outline: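 ATAD5-luc HEK293T, 2,000 cells/well; cpd or DMSO pin-transferred; 16 hr, 37C/5% CO2; Amplite 30 min RT; luminescence.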

[3] = qHTS assay for small molecules that induce genotoxicity in human embryonic kidney cells expressing luciferase-tagged ATAD5 - cell viability (AID 651634; calls by dose curve; note: nearly all actives have a fitted effect of over 25% in size; note: potency is the fitted concentration of half-maximal effect)
Outline: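 Fluorescence from CellTiter-Fluor, reporting protease activity within live cells, served as the viability read-out. HEK293T cells carrying luciferase-tagged ATAD5 had been treated with compound for 15.5 hr at 37C.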

[4] = qHTS assay for small molecule disruptors of the mitochondrial membrane potential - cell viability (AID 720634; calls by dose curve; note: nearly all actives have a fitted effect of over 20% in size; note: potency is the fitted concentration of half-maximal effect)
Outline: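 Cells: HepG2, 2,000/well, attached overnight. Compound 1 hr, 37 C/5% CO2. +m-MPI dye, +CellTiter-Glo 30 min RT. Readout: luminescence (ATP).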

[5] = qHTS assay to test for compound auto fluorescence at 590 nm (red) in HepG2 cells (AID 720674)
Outline: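 Intrinsic compound fluorescence in the red window (Ex/Em 540/590 nm) is measured in attached HepG2 cells exposed for 1 hr, DMSO vehicle as baseline, benchmarked to Rose Bengal sodium.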

[6] = qHTS assay to test for compound auto fluorescence at 535 nm (green) in HepG2 cells (AID 720675); note: potency is the fitted concentration of half-maximal effect
[7] = qHTS assay to test for compound auto fluorescence at 460 nm (blue) in HEK293 cells (AID 720678); note: potency is the fitted concentration of half-maximal effect
Outline: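 Intrinsic compound fluorescence is recorded in live HEK293 cultures after overnight incubation at 37C, 5% CO2, using excitation 405 nm and emission 460 nm. Values are referenced to triamterene.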

[8] = qHTS assay to test for compound auto fluorescence at 590 nm (red) in HEK293 cells (AID 720679)
Outline: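 Red autofluorescence, HEK293 cells: 2,000 cells/well; attach 4-5 hr 37C; add 23 nL cpd or DMSO; incubate o/n 37C 5% CO2; read Ex540/Em590; Rose Bengal sodium reference.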

[9] = qHTS assay to test for compound auto fluorescence at 535 nm (green) in HEK293 cells (AID 720680)
[10] = qHTS assay to test for compound auto fluorescence at 460 nm (blue) in HEK293 cell free culture (AID 720681); note: potency is the fitted concentration of half-maximal effect
Outline: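 Test compounds were pinned into cell-free culture medium (DMEM with 10% FBS) and fluorescence was read directly at Ex/Em 405/460 nm. Signals were expressed as fluorescence equivalents of triamterene, with DMSO vehicle as control.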

[11] = qHTS assay to test for compound auto fluorescence at 590 nm (red) in HEK293 cell free culture (AID 720683)
Outline: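 Tox21 10K library compounds were pinned into cell-free DMEM with 10% FBS and fluorescence was read at excitation 540 nm. Activity is expressed as Rose Bengal sodium equivalency.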

[12] = qHTS assay to test for compound auto fluorescence at 590 nm (red) in HepG2 cell free culture (AID 720684)
Outline: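 Red fluorescence (540 nm excitation, 590 nm emission) was measured after compound transfer into cell-free MEM supplemented with 10% FBS. Values are equivalencies against Rose Bengal sodium.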

[13] = qHTS assay to test for compound auto fluorescence at 460 nm (blue) in HepG2 cell free culture (AID 720685); note: potency is the fitted concentration of half-maximal effect
Outline: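 Compound (23 nL) or DMSO pinned into cell-free MEM with 10% FBS; blue fluorescence read at 405/460 nm excitation/emission, expressed as auto-fluorescence equivalency to triamterene.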

[14] = qHTS assay to test for compound auto fluorescence at 535 nm (green) in HepG2 cell free culture (AID 720686); note: potency is the fitted concentration of half-maximal effect
[15] = qHTS assay to test for compound auto fluorescence at 460 nm (blue) in HepG2 cells (AID 720687); note: potency is the fitted concentration of half-maximal effect
Outline: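 Cells (2,000/well in MEM with 10% FBS) attached overnight at 37 C, then were exposed to compound or DMSO for 1 hr at 37 C, 5% CO2. Fluorescence read at Ex/Em 405/460 nm, expressed as triamterene-equivalent signal.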

[16] = target: Glucocorticoid receptor (Homo sapiens) (UniProt P04150); experiment: qHTS assay to identify small molecule agonists of the glucocorticoid receptor (GR) signaling pathway (AID 720691; active = well fitted activation curve with a large enough effect in the signal ratio in the repeat runs, not every such curve was filed as active; the % refers to the signal ratio; note: potency is the fitted concentration of half-maximal effect); conditions: GR-bla HeLa, beta-lactamase reporter ratio, 18 h; activation: at 62.4 µM (top of the series)
Outline: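 Fluorescence intensity from LiveBLAzer B/G FRET substrate (2 h, room temperature) reports beta-lactamase expression driven by the glucocorticoid response element in GR-bla HeLa cells after 18 h compound exposure at 37 C.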

[17] = qHTS assay for small molecule disruptors of the mitochondrial membrane potential (AID 720635); note: potency is the fitted concentration of half-maximal effect
Outline: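 HepG2 cells (2,000/well) attached overnight at 37C, then took compound for 1 hr at 37C, 5% CO2. Mito-MPS dye was added for 30 min; fluorescence was read at 490/535 nm (monomers) and 540/590 nm (aggregates).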

[18] = qHTS assay to test for compound auto fluorescence at 535 nm (green) in HEK293 cell free culture (AID 720682); note: potency is the fitted concentration of half-maximal effect
Outline: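 Steps: dispense DMEM/10% FBS into empty wells; pin in compound or DMSO; measure fluorescence at 485/535 nm. Values are fluorescein equivalents.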

[19] = qHTS assay for small molecule agonists of the p53 signaling pathway - cell viability (AID 651633; calls by dose curve; note: nearly all actives have a fitted effect of over 30% in size; note: potency is the fitted concentration of half-maximal effect)
Outline: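 p53RE-bla cells, seeded at 4,000 per well and rested 5 h at 37 C/5% CO2, received compounds in DMSO for 16 h at 37 C. CellTiter-Glo was then added, and luminescence was read after 30 min at room temperature to gauge cytotoxicity.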

[20] = target: Glucocorticoid receptor (Homo sapiens) (UniProt P04150); experiment: qHTS assay to identify small molecule antagonists of the glucocorticoid receptor (GR) signaling pathway (AID 720692; active = well fitted inhibition curve with a large enough effect in the signal ratio in the repeat runs, not every such curve was filed as active; the % refers to the signal ratio; note: potency is the fitted concentration of half-maximal effect)
Outline: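 HeLa GR-bla cells; cmpd + dex 5 nM final, 18 h 37 C; LiveBLAzer B/G FRET substrate 2 h RT; fluorescence intensity read. Antagonist mode, qHTS.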
Tags give direction and shape of the fitted curve or compound fluorescence and quenching.

Chain of Glucocorticoid receptor (Homo sapiens) (P04150 whole entry, looked up): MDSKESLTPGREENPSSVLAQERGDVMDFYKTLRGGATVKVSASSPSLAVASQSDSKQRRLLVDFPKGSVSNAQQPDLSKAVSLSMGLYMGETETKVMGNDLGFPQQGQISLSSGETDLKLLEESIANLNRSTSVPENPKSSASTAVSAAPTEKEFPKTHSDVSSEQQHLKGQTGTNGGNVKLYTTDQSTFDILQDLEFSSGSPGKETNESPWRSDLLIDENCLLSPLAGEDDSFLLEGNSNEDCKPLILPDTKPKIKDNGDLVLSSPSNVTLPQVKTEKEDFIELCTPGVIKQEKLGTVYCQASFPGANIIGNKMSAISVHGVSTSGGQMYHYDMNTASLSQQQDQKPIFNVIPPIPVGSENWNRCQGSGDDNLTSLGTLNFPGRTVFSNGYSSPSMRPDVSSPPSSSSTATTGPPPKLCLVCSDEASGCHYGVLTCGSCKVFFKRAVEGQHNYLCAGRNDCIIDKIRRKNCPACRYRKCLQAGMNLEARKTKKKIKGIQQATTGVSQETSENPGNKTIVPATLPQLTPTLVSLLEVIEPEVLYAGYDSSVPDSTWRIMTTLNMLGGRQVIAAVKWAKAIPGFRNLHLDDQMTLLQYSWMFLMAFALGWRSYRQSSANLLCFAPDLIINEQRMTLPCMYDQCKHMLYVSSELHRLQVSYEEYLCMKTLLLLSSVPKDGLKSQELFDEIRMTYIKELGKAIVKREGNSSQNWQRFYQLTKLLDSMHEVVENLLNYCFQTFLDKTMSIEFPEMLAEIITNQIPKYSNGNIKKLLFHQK

SMILES | Potency [1] | Potency [2] | Potency [3] | Potency [4] | Potency [5] | Potency [6] | Potency [7] | Potency [8] | Potency [9] | Potency [10] | Potency [11] | Potency [12] | Potency [13] | Potency [14] | Potency [15] | Potency [16] | Potency [17] | Potency [18] | Potency [19] | Potency [20]
CCN(CC)CCNc1ccc(CO)c2sc3ccccc3c(=O)c12 | 5.96 µM (active) | inactive | 23.7 µM (active) | inactive | inactive | inactive | inactive | inactive | inactive | inactive | inactive | inactive | inactive | inactive | inactive | 19 µM (active) |  |  |  | 
CC(O)C#CC(C)O (stereo not drawn) | inactive |  | inactive | inactive | inactive | inactive | inactive | inactive |  | inactive | inactive | inactive | inactive | inactive | inactive | inactive |  |  |  | 
C[n+]1c2cc(N)ccc2cc2ccc(N)cc21 (tested in a mixture with another compound) | 7.5 µM (active) |  |  | inactive | inactive | 14.1 µM (active) | 12.6 µM [fluorescent] (active) | inactive |  | 11.2 µM (active) | inactive | inactive | 11.2 µM [fluorescent] (active) | 12.6 µM [fluorescent] (active) | 14.1 µM [fluorescent] (active) |  | 0.668 µM (active) | 12.6 µM [fluorescent] (active) |  | 
Clc1ccc(C(c2ccccc2Cl)C(Cl)Cl)cc1 (stereo not drawn) | 68.6 µM (active) |  | inactive | inactive | inactive | inactive | inactive | inactive |  | inactive | inactive | inactive | inactive | inactive | inactive |  | 13.3 µM (active) and 27.3 µM (active) | inactive | 23.7 µM (active) | 10.7 µM (active) and 27.5 µM (active)
Nc1cc(Cl)c([N+](=O)[O-])cc1O |  | inactive | 68 µM (active) | inactive | inactive | inactive | inactive | inactive | inactive | inactive | inactive | inactive | inactive | inactive | inactive | inactive | 19.2 µM (active) | inactive | inactive | inactive
CCCCCCCCCCCCCCNCCO | inactive | inactive | inactive | inactive | inactive | inactive | inactive | inactive |  | inactive | inactive | inactive | inactive | inactive | inactive |  |  | inactive | inactive | 
CCC(C)c1cc([N+](=O)[O-])cc([N+](=O)[O-])c1OC(=O)OC(C)C (stereo not drawn) | 30.6 µM (active) | inactive | 61.1 µM (active) | 21.7 µM (active) | inactive | inactive | inactive | inactive | inactive |  | inactive | inactive | inactive | inactive | inactive | inactive | 3.06 µM (active) |  |  | 
CCCCCCCCCCOCC(O)CN (stereo not drawn) | 33.5 µM (active) | inactive |  | inactive | inactive | inactive | inactive | inactive |  | inactive | inactive | inactive | inactive | inactive | inactive |  |  | inactive | 29.8 µM (active) | 26.8 µM (active)
O=Nc1ccc(NO)cc1 |  | inactive | inactive | inactive | inactive | inactive | inactive | inactive | inactive | inactive | inactive | inactive | inactive | inactive | inactive | inactive | 50.5 µM (active) | inactive | inactive | 
CCCC(CC)CCCCCCCN (stereo not drawn) | inactive | inactive |  | inactive | inactive | inactive | inactive | inactive | inactive | inactive | inactive | inactive | inactive | inactive | inactive | inactive |  | inactive | inactive | inactive
COC(=O)NCCC[Si](OC)(OC)OC | inactive | inactive | inactive | inactive | inactive |  | inactive | inactive | inactive | inactive | inactive | inactive | inactive | inactive | inactive |  |  | inactive | inactive | 
C/C=C/C=N/NC(=O)c1ccncc1 |  | inactive | inactive | inactive | inactive | inactive | inactive | inactive | inactive | inactive | inactive | inactive | inactive | inactive | inactive | inactive | inactive | inactive | inactive | inactive
CCCCCCCCCC(=O)N(C)C | inactive | inactive | inactive | inactive | inactive | inactive | inactive | inactive | inactive |  | inactive | inactive | inactive | inactive | inactive | inactive |  | inactive | inactive | inactive
C=C(C)C(=O)OCCC[Si](Cl)(Cl)Cl | inactive | inactive | inactive |  | inactive | inactive | inactive | inactive |  | inactive | inactive | inactive | inactive | inactive | inactive | inactive | 61.7 µM (active) | inactive | inactive | 
O=C(O)Cc1ccc(OCCNC[C@H](O)c2ccccc2)cc1 |  | inactive | inactive | inactive | inactive | inactive | inactive | inactive | inactive | inactive | inactive | inactive | inactive | inactive | inactive | inactive | inactive | inactive | inactive | inactive
